Laboratory results from PubChem BioAssay.
“And” between values parts separate entries of the source, which are not always exact repeats. Equal entries are not always repeated. Results filed as inconclusive are left out. The source made the active and inactive calls.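 How the source made its calls, unless noted: active means inhibition above the screen-wide mean plus 3 SD, about 51%; inactive means the rest.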

What was measured:
[1] = rapamycin-like changes in RPL19A-GFP expression – cell-based, S. cerevisiae, multiplex flow cytometry, primary screen (AID 1862; in the data active means percent of DMSO control GFP below about 86%;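 further: lower values mimic rapamycin by blocking the RPL19A rise seen in DMSO cells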); conditions: S. cerevisiae RPL19A-GFP strain, flow cytometry fluorescence, 3 h; at 10 µM; stronger effect = lower value
[2] = TOR pathway GLN3 branch reporter MEP2-GFP changes – S. cerevisiae, multiplex flow cytometry, primary screen (AID 1867;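 active means GFP response, as percent of the DMSO control, above the screen-wide mean plus 3 SD, about 139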;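 further: median GFP channel fluorescence of barcode-gated MEP2-GFP cells measured by flow cytometry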); conditions: S. cerevisiae MEP2-GFP strain, 3 h, at 10 µM, stronger effect = higher value, 100% means same as DMSO wells
[3] = TOR pathway RTG branch CIT2 reporter changes – S. cerevisiae, GFP fusion, multiplex flow cytometry, primary screen (AID 1870;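 active means percent response above a set limit, the screen-wide mean plus 3 SD, cut at about 130% in these data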;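 further: barcoded CIT2-GFP strain pooled with four other GFP strains with rapamycin as positive control; median GFP fluorescence per well over plate mean of DMSO wells so 100% = DMSO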); conditions: S. cerevisiae CIT2-GFP expression, 3 h, at 10 µM, stronger effect = higher value
[4] = TOR pathway LAP4-GFP level changes – S. cerevisiae, multiplex flow cytometry, primary screen (AID 1873;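 active means GFP signal, as percent of the solvent control, above the screen mean plus 3 SD, about 149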); conditions: S. cerevisiae LAP4-GFP expression, 3 h, at 10 µM, stronger effect = higher value
[5] = yeast AGP1-GFP level changes, GLN3 branch – cell-based, multiplex flow cytometry, S. cerevisiae, primary screen (AID 1887;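 active means GFP signal above the screen-wide mean plus 3 SD, that is over about 124.5% of the solvent control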;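 further: AGP1-GFP fusion strain of S. cerevisiae within a five-strain barcoded multiplex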); conditions: 3 h, at 10 µM, stronger effect = higher value
[6] = reduced mouse 2C T cell binding to pMHC/ICAM-1 vesicles – MLPCN validation set, flow cytometry, LFA-1/ICAM-1 modulator project, pilot screen (AID 2523;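 active means response below a set limit, under 55% cells CD8-positive and vesicle-bound, and CD8 cells' 90th-percentile brightness under 279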;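 on vesicle binding response: mean PE anti-B7-1 fluorescence of CD8+ cells relative to row control; 100% = QL9-loaded vesicles with DMSO vehicle in the same plate row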); conditions: 2C mouse CD8+ T cells, at 7 µM, stronger effect = lower value; double positive events: measured here: CD8+/vesicle+ event percentage
[7] = biological target: Integrin beta-1 (Homo sapiens) + Integrin alpha-4 (Homo sapiens) (UniProt P13612+P05556); experiment: alpha4beta1 integrin LIBS antibody binding reduction – U937 cells, HUTS-21 mAb, flow cytometry, validation set, VLA-4 allosteric modulator project, pilot screen (AID 2674;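 active means inhibition above 50%, about 3 SD of the validation set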;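 further: antibody binding induced by the VLA-4 ligand LDV present at three times its Kd; 0% = LDV ligand with antibody and no compound and 100% = antibody without LDV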); conditions: HUTS-21 LIBS mAb binding, at 6.7 µM, stronger effect = higher value, binding induced by LDV ligand
[8] = calorie-restriction mimetic ROS inhibitors, yeast – validation compound set, pilot screen (AID 2706;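 active means superoxide response below 65% of plate, a cut near 3 SD across the whole screen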;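 further: yeast exposed to compound for one week at 30 degrees C before staining; 100% = mean of all compound wells on the same plate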); conditions: S. cerevisiae aging, superoxide DHE fluorescence; at 10 µM; stronger effect = lower value
[9] = biological target: Beta-adrenergic receptor kinase 1 (Homo sapiens) (UniProt P25098); experiment: GRK2 binders displacing RNA aptamer, biochemical, validation, human GRK2, bead flow cytometry (AID 488806;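 active means aptamer binding inhibition above 30%, about 3 SD of noise from non-fluorescent compounds; inactive means inhibition at or below 30%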); conditions: bead-bound GRK2, FAM-aptamer displacement, at 10 µM, stronger effect = higher value
[10] = biological target: Beta-2 adrenergic receptor (Homo sapiens) (UniProt P07550); experiment: agonist-induced loss of surface beta2AR – cell-based, FAP fluorogen, flow cytometry, validation set, pilot screen (AID 504459;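 active means percent response above 42, roughly 3 SD of non-fluorescent test compounds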;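 further: agonist-driven loss of surface beta2AR via internalization measured by FAP dye flow cytometry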); conditions: Am2.2-beta2AR cells, at 10 µM, stronger effect = higher value
[11] = biological target: AP-2 complex subunit beta (Homo sapiens) (UniProt P63010); experiment: beta-arrestin/AP2 interaction blockers – biochemical, validation set, GST-AP2 beads, flow cytometry, pilot screen (AID 504541;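 active means inhibition above 54%, about 3 SD of non-fluorescent compounds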;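 further: AP2 carries R879A mutation and is captured from E. coli lysate; bead-bound FITC arrestin peptide fluorescence measuring arrestin peptide binding to AP2; 0% = DMSO wells and 100% = excess unlabeled arrestin peptide control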); conditions: FITC arrestin peptide, at 10 µM, stronger effect = higher value, AP2 beta2 appendage fragment, R879A mutant
[12] = cytosolic pH regulators acting via V-ATPase – S. cerevisiae, pHLuorin, HTS validation (AID 504600; in the data active means response above about 15%;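 further: plate controls were DMSO for no effect and reference compound for full effect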); conditions: V-ATPase proton transport, at 10 µM, stronger effect = higher value
[13] = system: anti-desmoglein-3 scFv antibody binding to human DSG3; experiment: blockers of pathogenic pemphigus antibody–desmoglein-3 binding – biochemical, validation compound set, bead-based, flow cytometry, pilot screen (AID 588368;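 active means binding below the plate cutoff, the plate median minus 3 SD, with a reading above zero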;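 further: signal is the median channel fluorescence of bead-bound GFP antibody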); conditions: Protein G beads, DSG3-Fc, scFv-GFP binding, at 10 µM, stronger effect = lower value
[14] = Nile Red efflux blockade in pump-expressing yeast – validation compound set, multiplex, phenotypic, pilot screen (AID 588506;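 active means efflux inhibition above 0.42, the validation set average plus 4 SD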;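 further: Nile Red retained in cells so higher fluorescence means more efflux inhibition; 0 = negative control wells and 1 = enniatin B 25 µM full block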); conditions: S. cerevisiae pump-expressing triplex, Nile Red efflux flow cytometry; at 10 µM; stronger effect = higher value; the pumps come from Candida albicans
[15] = biological target: ATP-binding cassette sub-family B member 6 (Homo sapiens) (UniProt Q9NP58); experiment: blockers of ABCB6-driven porphyrin uptake – K562-ABCB6 cells, flow cytometry, validation set, pilot screen (AID 588550); conditions: K562-ABCB6 porphyrin accumulation, 1 h, at 10 µM, stronger effect = higher value;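 further: 0% = DMSO wells and 100% = benzethonium chloride 70 µM positive control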
[16] = AML differentiation inducers, ER-HoxA9 marrow cells – cell-based, GFP/MAC1 double positive, flow cytometry, validation set, primary screen (AID 588685;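 active means differentiation response of at least 50%, scaled between solvent and reference control, from cells with both markers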;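 further: compound exposure lasts four days before antibody staining and flow analysis; 0% = DMSO wells and 100% = 5 µM fulvestrant positive control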); conditions: stronger effect = higher value, normalized: vehicle 0, fulvestrant 100

ATP-binding cassette sub-family B member 6 (Homo sapiens), sequence (Q9NP58 whole entry, looked up): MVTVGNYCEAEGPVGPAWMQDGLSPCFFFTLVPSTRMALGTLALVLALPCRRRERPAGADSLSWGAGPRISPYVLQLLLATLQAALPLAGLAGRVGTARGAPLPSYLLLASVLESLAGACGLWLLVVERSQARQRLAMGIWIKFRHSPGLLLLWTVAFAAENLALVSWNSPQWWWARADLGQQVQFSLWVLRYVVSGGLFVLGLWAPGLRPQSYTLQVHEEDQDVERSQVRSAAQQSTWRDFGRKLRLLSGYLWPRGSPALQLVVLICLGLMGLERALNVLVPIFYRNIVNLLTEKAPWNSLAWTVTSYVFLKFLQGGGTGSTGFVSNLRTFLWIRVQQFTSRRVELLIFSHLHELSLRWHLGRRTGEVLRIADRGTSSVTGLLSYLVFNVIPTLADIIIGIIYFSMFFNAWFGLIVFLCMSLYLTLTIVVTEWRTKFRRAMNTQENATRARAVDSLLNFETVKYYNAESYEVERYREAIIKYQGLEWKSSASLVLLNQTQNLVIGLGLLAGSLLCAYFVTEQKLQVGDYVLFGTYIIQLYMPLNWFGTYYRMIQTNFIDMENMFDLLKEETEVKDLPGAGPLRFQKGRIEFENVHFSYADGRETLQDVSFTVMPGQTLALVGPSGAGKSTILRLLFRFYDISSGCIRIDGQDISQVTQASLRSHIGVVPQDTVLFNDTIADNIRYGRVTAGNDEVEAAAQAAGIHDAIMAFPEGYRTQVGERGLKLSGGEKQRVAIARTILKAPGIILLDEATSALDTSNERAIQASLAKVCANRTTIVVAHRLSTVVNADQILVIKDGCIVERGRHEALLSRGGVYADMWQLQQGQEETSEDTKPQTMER
Integrin beta-1 (Homo sapiens) + Integrin alpha-4 (Homo sapiens), sequence (P05556 whole entry, looked up): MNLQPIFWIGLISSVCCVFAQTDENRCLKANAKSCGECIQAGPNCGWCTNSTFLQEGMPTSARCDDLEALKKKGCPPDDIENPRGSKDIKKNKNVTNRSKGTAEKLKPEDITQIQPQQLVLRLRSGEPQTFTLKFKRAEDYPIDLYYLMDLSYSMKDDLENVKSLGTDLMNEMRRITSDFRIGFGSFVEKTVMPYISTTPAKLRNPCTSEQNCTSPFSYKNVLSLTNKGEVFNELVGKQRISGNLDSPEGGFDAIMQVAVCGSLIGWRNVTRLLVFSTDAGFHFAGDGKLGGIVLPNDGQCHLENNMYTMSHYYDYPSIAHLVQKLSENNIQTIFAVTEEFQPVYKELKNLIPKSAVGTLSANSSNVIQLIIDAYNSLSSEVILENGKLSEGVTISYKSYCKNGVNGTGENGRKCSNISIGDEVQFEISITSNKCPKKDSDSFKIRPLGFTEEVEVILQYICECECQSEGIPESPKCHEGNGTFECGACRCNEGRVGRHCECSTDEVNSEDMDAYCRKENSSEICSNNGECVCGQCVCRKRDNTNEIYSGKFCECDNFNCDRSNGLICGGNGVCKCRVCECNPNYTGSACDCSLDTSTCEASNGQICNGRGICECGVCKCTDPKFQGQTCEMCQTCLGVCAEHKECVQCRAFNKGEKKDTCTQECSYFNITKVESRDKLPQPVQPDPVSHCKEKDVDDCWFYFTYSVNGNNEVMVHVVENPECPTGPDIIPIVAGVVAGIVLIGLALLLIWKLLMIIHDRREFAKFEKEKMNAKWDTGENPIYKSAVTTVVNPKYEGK
Integrin beta-1 (Homo sapiens) + Integrin alpha-4 (Homo sapiens), sequence (P13612 whole entry, looked up): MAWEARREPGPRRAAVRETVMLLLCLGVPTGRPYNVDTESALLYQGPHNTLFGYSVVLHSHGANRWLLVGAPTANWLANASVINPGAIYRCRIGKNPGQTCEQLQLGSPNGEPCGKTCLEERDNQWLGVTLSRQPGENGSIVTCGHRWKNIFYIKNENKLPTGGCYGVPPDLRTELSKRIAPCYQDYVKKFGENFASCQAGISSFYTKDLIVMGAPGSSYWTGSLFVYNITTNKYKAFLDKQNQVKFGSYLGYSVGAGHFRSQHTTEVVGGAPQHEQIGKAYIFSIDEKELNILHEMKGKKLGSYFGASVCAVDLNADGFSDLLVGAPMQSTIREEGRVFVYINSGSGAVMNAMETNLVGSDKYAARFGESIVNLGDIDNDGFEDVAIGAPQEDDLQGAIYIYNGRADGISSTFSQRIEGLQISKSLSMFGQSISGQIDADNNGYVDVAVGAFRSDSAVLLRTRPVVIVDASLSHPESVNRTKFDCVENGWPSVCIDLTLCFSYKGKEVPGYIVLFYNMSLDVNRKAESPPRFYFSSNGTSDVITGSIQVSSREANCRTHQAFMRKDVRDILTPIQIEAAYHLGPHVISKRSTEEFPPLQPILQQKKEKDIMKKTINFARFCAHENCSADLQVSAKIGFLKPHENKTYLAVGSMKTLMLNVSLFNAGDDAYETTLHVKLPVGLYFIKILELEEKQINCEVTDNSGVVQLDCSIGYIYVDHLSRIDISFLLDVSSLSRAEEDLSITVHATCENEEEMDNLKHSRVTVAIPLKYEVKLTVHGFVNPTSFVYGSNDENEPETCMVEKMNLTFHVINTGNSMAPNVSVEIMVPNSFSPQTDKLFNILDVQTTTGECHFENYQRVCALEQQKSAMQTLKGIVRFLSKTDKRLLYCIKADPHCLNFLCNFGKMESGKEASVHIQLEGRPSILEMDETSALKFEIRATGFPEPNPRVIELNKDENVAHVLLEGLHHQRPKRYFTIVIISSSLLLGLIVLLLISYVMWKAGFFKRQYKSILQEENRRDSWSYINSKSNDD
AP-2 complex subunit beta (Homo sapiens), sequence (P63010 whole entry, looked up, the tested form may be a part, one chain of several): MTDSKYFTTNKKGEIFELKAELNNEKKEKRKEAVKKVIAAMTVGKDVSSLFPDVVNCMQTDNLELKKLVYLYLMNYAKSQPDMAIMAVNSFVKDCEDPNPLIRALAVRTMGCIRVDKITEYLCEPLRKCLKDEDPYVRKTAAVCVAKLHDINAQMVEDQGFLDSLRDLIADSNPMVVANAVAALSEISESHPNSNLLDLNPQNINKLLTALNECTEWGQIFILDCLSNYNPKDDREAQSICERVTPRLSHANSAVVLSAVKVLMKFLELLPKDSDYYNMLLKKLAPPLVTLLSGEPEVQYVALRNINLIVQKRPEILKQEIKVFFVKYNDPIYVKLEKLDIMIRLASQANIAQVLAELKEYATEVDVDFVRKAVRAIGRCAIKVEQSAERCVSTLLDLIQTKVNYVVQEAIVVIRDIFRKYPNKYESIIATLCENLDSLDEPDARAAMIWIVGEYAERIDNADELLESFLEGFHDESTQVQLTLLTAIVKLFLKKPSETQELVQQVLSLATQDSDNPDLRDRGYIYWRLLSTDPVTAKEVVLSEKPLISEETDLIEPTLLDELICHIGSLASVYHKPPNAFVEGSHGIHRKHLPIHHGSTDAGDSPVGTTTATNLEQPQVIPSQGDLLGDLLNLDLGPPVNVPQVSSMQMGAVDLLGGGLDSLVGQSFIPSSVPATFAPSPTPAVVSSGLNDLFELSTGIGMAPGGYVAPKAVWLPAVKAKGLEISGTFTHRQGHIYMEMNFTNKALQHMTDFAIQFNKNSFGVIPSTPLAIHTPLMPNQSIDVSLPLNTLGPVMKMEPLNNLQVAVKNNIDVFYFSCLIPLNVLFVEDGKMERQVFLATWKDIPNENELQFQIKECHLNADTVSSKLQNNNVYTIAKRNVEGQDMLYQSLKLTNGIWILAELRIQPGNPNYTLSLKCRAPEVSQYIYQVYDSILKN
Beta-adrenergic receptor kinase 1 (Homo sapiens), sequence (P25098 whole entry, looked up): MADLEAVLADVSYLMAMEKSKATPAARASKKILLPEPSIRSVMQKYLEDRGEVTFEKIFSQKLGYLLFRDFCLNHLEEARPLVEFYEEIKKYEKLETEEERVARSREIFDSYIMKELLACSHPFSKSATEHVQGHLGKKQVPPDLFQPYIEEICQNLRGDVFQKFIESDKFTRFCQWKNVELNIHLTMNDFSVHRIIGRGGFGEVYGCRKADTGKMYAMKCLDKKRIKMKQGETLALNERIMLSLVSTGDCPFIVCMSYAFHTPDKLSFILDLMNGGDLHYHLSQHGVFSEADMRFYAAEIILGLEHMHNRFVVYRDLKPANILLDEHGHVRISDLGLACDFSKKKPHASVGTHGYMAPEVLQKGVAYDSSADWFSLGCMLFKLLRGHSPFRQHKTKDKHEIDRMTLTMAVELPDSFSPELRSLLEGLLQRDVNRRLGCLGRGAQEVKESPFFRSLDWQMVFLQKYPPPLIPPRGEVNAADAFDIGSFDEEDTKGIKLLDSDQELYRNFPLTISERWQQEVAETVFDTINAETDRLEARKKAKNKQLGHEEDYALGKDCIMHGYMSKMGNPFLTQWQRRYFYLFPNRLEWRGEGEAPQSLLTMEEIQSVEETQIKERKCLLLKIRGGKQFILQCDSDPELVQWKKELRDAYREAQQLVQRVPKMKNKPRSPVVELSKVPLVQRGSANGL
Beta-2 adrenergic receptor (Homo sapiens), sequence (P07550 whole entry, looked up): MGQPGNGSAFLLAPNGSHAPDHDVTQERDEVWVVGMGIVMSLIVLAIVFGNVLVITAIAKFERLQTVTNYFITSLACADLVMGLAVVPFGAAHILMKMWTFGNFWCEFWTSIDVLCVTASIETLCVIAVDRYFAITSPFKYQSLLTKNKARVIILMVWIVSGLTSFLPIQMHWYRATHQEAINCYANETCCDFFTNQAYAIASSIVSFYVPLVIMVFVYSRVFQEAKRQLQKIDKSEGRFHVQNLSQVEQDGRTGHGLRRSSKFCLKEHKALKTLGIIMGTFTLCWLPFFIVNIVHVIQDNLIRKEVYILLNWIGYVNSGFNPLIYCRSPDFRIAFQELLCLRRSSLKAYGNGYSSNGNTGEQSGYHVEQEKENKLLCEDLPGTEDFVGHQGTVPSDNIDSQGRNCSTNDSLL

Row | SMILES | percent of DMSO control GFP [1] | GFP response vs DMSO [2] | percent response of DMSO control [3] | GFP response vs DMSO [4] | GFP response, % of DMSO [5] | double positive events [6] | vesicle binding response [6] | inhibition [7] | superoxide response (% of plate) [8] | aptamer binding inhibition [9] | response [10] | inhibition [11] | response [12] | binding (% of control) [13] | efflux inhibition (fraction of control) [14] | inhibition [15] | differentiation response [16]
1 | CCc1cccc2c3c([nH]c12)C(CC)(CC(=O)O)OCC3 (stereo not drawn) | 103% (inactive) | 106% (inactive) | 100% (inactive) | 93.3% (inactive) | 100% (inactive) | 61.9% | 36.2% (inactive) | -4.6% (inactive) | 107% (inactive) | 1% (inactive) | -0.16% (inactive) | -11.4% (inactive) | 1.09% (inactive) | 86.9% (inactive) | -0.26 (inactive) | -5% (inactive) | 3.18% (inactive)
2 | CCC(C)NCCOc1ccccc1C (stereo not drawn) | 104% (inactive) | 101% (inactive) | 105% (inactive) | 97% (inactive) | 108% (inactive) | 61.2% | 115% (inactive) | 5.61% (inactive) | 104% (inactive) | -4% (inactive) | -6.41% (inactive) | 29% (inactive) | -2.79% (inactive) | 96.8% (inactive) | -0.61 (inactive) | 12% (inactive) | -16.3% (inactive)
3 | Cc1ccc(/C=N/Nc2nc(C(C)(C)C)cs2)o1 | 103% (inactive) | 106% (inactive) | 95.8% (inactive) | 98.2% (inactive) | 97.8% (inactive) | 69.4% | 302% (inactive) | 17.3% (inactive) | 80.8% (inactive) | 5% (inactive) | 4.35% (inactive) | -1.54% (inactive) | 6.19% (inactive) | 102% (inactive) | 0.51 (active) | 114% (active) | 7.2% (inactive)
4 | CSc1ccc(CN2CCN(CCC(C)C)C(CCO)C2)cc1 (stereo not drawn) | 101% (inactive) | 106% (inactive) | 109% (inactive) | 117% (inactive) | 131% (active) | 61.2% | 199% (inactive) | 4.84% (inactive) | 91.4% (inactive) | -1% (inactive) | -11.6% (inactive) | -9.19% (inactive) | 2.63% (inactive) | 102% (inactive) | -0.09 (inactive) | 0% (inactive) | -5.97% (inactive)
5 | CCn1c(SCC(=O)c2ccccc2)nc2ccccc2c1=O | 103% (inactive) | 108% (inactive) | 99.7% (inactive) | 115% (inactive) | 104% (inactive) | 60.3% | 176% (inactive) | -18.5% (inactive) | 110% (inactive) | -1% (inactive) | 0.7% (inactive) | 9.92% (inactive) | -1.15% (inactive) | 99.6% (inactive) | 0.53 (active) | 9% (inactive) | -14.8% (inactive)
6 | COc1cc2nc(N3CCN(C(=O)C4CCCO4)CC3)nc(N)c2cc1OC (stereo not drawn) | 102% (inactive) | 106% (inactive) | 95.5% (inactive) | 92.6% (inactive) | 94% (inactive) | 55.7% and 64.6% | 197% (inactive) and 148% (inactive) | 1.62% (inactive) and 5.61% (inactive) | 98% (inactive) and 91.7% (inactive) | -3% (inactive) and 5% (inactive) | 20.9% (inactive) | 8.12% (inactive) and -5.62% (inactive) | -29.6% (inactive) and 2.76% (inactive) | 109% (inactive) and 107% (inactive) | -0.39 (inactive) and -0.33 (inactive) | 7% (inactive) and -13% (inactive) | 22.4% (inactive) and 10.1% (inactive)
7 | N#Cc1cc2c([nH]c1=O)CCCC2 | 103% (inactive) | 98.3% (inactive) | 108% (inactive) | 90.7% (inactive) | 108% (inactive) | 63.2% | 184% (inactive) | 16.1% (inactive) | 89.5% (inactive) | 0% (inactive) | -10.3% (inactive) | -13.1% (inactive) | 12.5% (inactive) | 97.7% (inactive) | -0.04 (inactive) | -2% (inactive) | -5.62% (inactive)
8 | COc1ccc(N2CCN(C(=S)NCc3ccccc3)CC2)cc1 | 91.7% (inactive) | 133% (inactive) | 101% (inactive) | 81.4% (inactive) | 88.2% (inactive) | 65.5% | 171% (inactive) | 0.64% (inactive) | 82.1% (inactive) | 2% (inactive) | -3.32% (inactive) | 30.1% (inactive) | -3.6% (inactive) | 108% (inactive) | 0.16 (inactive) | 0% (inactive) | 4.09% (inactive)
9 | Clc1cc(-c2ccc(/C=N/n3cnnc3)o2)ccc1Br | 100% (inactive) | 103% (inactive) | 102% (inactive) | 114% (inactive) | 99.9% (inactive) | 56.6% | 130% (inactive) | -3.77% (inactive) | 97% (inactive) | -5% (inactive) | -6.37% (inactive) | 0.75% (inactive) | 3.36% (inactive) | 98.8% (inactive) | -0.36 (inactive) | -9% (inactive) | -4.57% (inactive)
